Records with an inconclusive call do not appear. Active and inactive are the calls of the source. Unless noted, calls follow the shape of the dose curve; as a rule, active = well fitted curve in the direction sought with a large enough effect; inconclusive = small, poorly fitted or top-dose-only effect, or another doubt; inactive = no such curve, though single readings can be large; an effect the other way counts as inactive or inconclusive.
Assays:
[1] = molecular target: ATP-dependent 6-phosphofructokinase (Trypanosoma brucei brucei) (UniProt O15648); assay: qHTS Assay to Find Inhibitors of T. brucei phosphofructokinase: hit validation (AID 492961);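 also: luminescence reports ADP formed as PFK phosphorylates fructose-6-phosphate with ATP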
Method in brief: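 In this biochemical qHTS validation, titrated compounds were tested against 1.25 nM PFK with 0.1 mM ATP and 0.5 mM F6P. Percent activity came from controls lacking or containing enzyme.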

[2] = molecular target: Ubiquitin carboxyl-terminal hydrolase 1 (Homo sapiens) (UniProt O94782); assay: Inhibitors of USP1/UAF1: Pilot qHTS (AID 504865);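 also: rhodamine fluorescence freed from ubiquitin-rhodamine substrate followed over time; top concentration of the series differs between compounds; nearly all actives have a fitted effect of over 35% in size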
Method in brief: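 1nM USP1/UAF1 + cpd, 15 min RT; start w/ Ub-Rho 150nM final; kinetic FL 480/540 nm, 6 reads q60 s. Buffer 50mM HEPES pH 7.8, 0.5mM EDTA, 1mM TCEP, 0.01% Tween-20, 0.1 mg/ml BSA.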

[3] = molecular target: Luciferin 4-monooxygenase (Photinus pyralis) (UniProt P08659); assay: Biochemical firefly luciferase enzyme assay for NPC (AID 624030);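 also: purified P. pyralis luciferase at 10 nM with luciferin and ATP substrate; nearly all actives have a fitted effect of over 70% in size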
Method in brief: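 Direct inhibition of firefly luciferase enzyme (10 nM final, 50 mM Tris Acetate) assessed by luminescence within 5 minutes. Percent activity scaled between DMSO and PTC124 positive control, with concentration-effect curves classified by fit quality and response.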

[4] = S16 Schwann cell viability assay (CellTiter-Glo assay) (AID 624031); also: potency is read from the fitted curve at half-maximal effect; nearly all actives have a fitted effect of over 70% in size
Method in brief: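 Parental S16 cells, 24 h compound, 37 °C. ATP-luminescence viability; DMSO = 0% activity, empty wells as reference; curves classified by fit quality and efficacy.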

[5] = S16 Schwann cell PMP22 intronic element firefly luciferase assay (AID 624032); also: potency is read from the fitted curve at half-maximal effect; nearly all actives have a fitted effect of over 30% in size
Method in brief: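 Luciferase reporter of PMP22 intronic-element expression in stably transfected S16 rat Schwann cells, read by ONE-Glo luminescence after 24 h compound exposure at 37 C. Activity scaled between DMSO (0%) and positive-control PTC124; concentration-effect curves quality-classified.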

[6] = S16 Schwann cell PMP22 intronic element beta-lactamase assay (AID 624044; calls by dose curve; also: potency is read from the fitted curve at half-maximal effect; nearly all actives have a fitted effect of over 15% in size); settings: S16 rat Schwann cells, PMP22 element beta-lactamase FRET, 24 h; ratio activity, negative = inhibition: at 38.3 µM (top of the series) unless noted
Method in brief: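 Rat S16 Schwann cells with beta-Lac driven by a PMP22 intronic element, compound-treated 24 h at 37 °C. LiveBLAzer FRET B/G read: 460 nm normalized to potassium clavulanate vs DMSO; 535 nm FRET as viability; concentration-effect curves classified.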

[7] = Primary qHTS for Huh7 cytotoxicity: counterscreen for inhibitors of MERS-S pseudotyped particle cell entry (AID 1479147; calls by dose curve); settings: outcome: dose series up to 57.1 µM unless noted
[8] = Primary qHTS for inhibitors of MERS-S pseudo-typed particle cell entry (AID 1479149; calls by dose curve; also: nearly all actives have a fitted effect of over 60% in size); settings: outcome: dose series up to 57.1 µM unless noted
[9] = Primary qHTS for Vero E6 cytotoxicity: counterscreen for inhibitors of SARS-S pseudo-typed particle cell entry (AID 1479150; calls by dose curve); settings: outcome: dose series up to 57.1 µM unless noted
[10] = Cytotoxicity counterscreen for inhibitors of SARS-CoV-2 cell entry (AID 1645845; calls by dose curve; also: nearly all actives have a fitted effect of over 50% in size); settings: outcome: dose series up to 57.1 µM unless noted
Method in brief: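 48 h compound treatment (after 1 h preincubation), HEK293-ACE2 cells, 37 C/5% CO2; ATP luminescence endpoint; normalized to cell wells and media blanks.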

[11] = Primary qHTS to identify inhibitors of SARS-CoV-2 cell entry (AID 1645846; calls by dose curve; also: nearly all actives have a fitted effect of over 45% in size); settings: SARS-CoV-2 pseudovirus cell entry assay, luminescence; activity change, negative = inhibition: at 57.1 µM (top of the series) unless noted
Method in brief: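 HEK293-ACE2 (Expi293F, stable hACE2), 1500 cells/well, o/n 37C; cpd 23 nL pin, 1 h; MLV-PP w/ SARS-CoV-2-S (Wuhan-Hu-1, Δ19 C-term); 48 h 37C; Bright-Glo luminescence; normalized vs S-PP and bald PP.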

[12] = molecular target: Glutathione peroxidase 1 (Homo sapiens) (UniProt P07203); assay: Primary qHTS Assay for Inhibitors of Recombinant Selenoprotein Glutathione Peroxidase 1 (GPX1) (AID 1845191); also: nearly all actives have a fitted effect of over 65% in size
Method in brief: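 10 nM GPX1 + cpd, 30 min RT; start w/ 1 mM GSH, 0.5 mM cumene hydroperoxide, 0.5 mM NADPH, 100 nM GR, 0.01% BSA; buffer 50 mM Tris-HCl pH 7.5, 2 mM EDTA, 150 mM NaCl; Fl 340/450, 0 & 15 min.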

[13] = molecular target: Phospholipid hydroperoxide glutathione peroxidase GPX4 (Homo sapiens) (UniProt P36969); assay: Primary qHTS Assay for Inhibitors of Recombinant Selenoprotein Glutathione Peroxidase 4 (GPX4) (AID 1845192); also: nearly all actives have a fitted effect of over 65% in size
Method in brief: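 NADPH consumption, followed by fluorescence at 340/450 nm between 0 and 15 min, reports GPX4 activity via coupled glutathione reductase (100 nM). Enzyme 200 nM was pre-exposed to compound 30 min; 0.5 mM cumene hydroperoxide and 1 mM GSH served as substrates.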

[14] = qHTS profiling for inhibitors of Plasmodium falciparum proliferation (AID 504749); also: potency is read from the fitted curve at half-maximal effect; nearly all actives have a fitted effect of over 60% in size; settings: P. falciparum in erythrocytes, SYBR Green DNA, 72 h
Method in brief: (§1)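 Infected RBCs, 0.3% parasitemia/2.5% Hct final; cpd 72 h, 37 C, 5% CO2; lysis buffer with saponin/triton/SYBR Green I, o/n RT dark; FI 485/535; norm. to artemisinin (0.29 uM) and DMSO.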

3D7 = assay: as above; settings: P. falciparum in erythrocytes, SYBR Green DNA, 72 h; series mostly up to 28.7 µM
Method in brief: as §1

7G8 = assay: as above; settings: P. falciparum in erythrocytes, SYBR Green DNA, 72 h; series mostly up to 12.8 µM
Method in brief: as §1

AA1029 = assay: as above; settings: P. falciparum in erythrocytes, SYBR Green DNA, 72 h; series mostly up to 28.7 µM
Method in brief: as §1

AS120 = assay: as above; settings: P. falciparum in erythrocytes, SYBR Green DNA, 72 h; series mostly up to 28.7 µM
Method in brief: as §1

ATS189 = assay: as above; settings: P. falciparum in erythrocytes, SYBR Green DNA, 72 h; series mostly up to 28.7 µM
Method in brief: as §1

ATS95 = assay: as above; settings: P. falciparum in erythrocytes, SYBR Green DNA, 72 h; series mostly up to 28.7 µM
Method in brief: as §1

C2A = assay: as above; settings: P. falciparum in erythrocytes, SYBR Green DNA, 72 h; series mostly up to 28.7 µM
Method in brief: as §1

CP185 = assay: as above; settings: P. falciparum in erythrocytes, SYBR Green DNA, 72 h; series mostly up to 28.7 µM
Method in brief: as §1

CP191 = assay: as above; settings: P. falciparum in erythrocytes, SYBR Green DNA, 72 h; series mostly up to 28.7 µM
Method in brief: as §1

CP192 = assay: as above; settings: P. falciparum in erythrocytes, SYBR Green DNA, 72 h; series mostly up to 28.7 µM
Method in brief: as §1

CP194 = assay: as above; settings: P. falciparum in erythrocytes, SYBR Green DNA, 72 h; series mostly up to 28.7 µM
Method in brief: as §1

CP201 = assay: as above; settings: P. falciparum in erythrocytes, SYBR Green DNA, 72 h; series mostly up to 28.7 µM
Method in brief: as §1

CP203 = assay: as above; settings: P. falciparum in erythrocytes, SYBR Green DNA, 72 h; series mostly up to 28.7 µM
Method in brief: as §1

CP211 = assay: as above; settings: P. falciparum in erythrocytes, SYBR Green DNA, 72 h; series mostly up to 28.7 µM
Method in brief: as §1

CP215 = assay: as above; settings: P. falciparum in erythrocytes, SYBR Green DNA, 72 h; series mostly up to 28.7 µM
Method in brief: as §1

CP217 = assay: as above; settings: P. falciparum in erythrocytes, SYBR Green DNA, 72 h; series mostly up to 28.7 µM
Method in brief: as §1

CP237 = assay: as above; settings: P. falciparum in erythrocytes, SYBR Green DNA, 72 h; series mostly up to 28.7 µM
Method in brief: as §1

CP238 = assay: as above; settings: P. falciparum in erythrocytes, SYBR Green DNA, 72 h; series mostly up to 28.7 µM
Method in brief: as §1

CP247 = assay: as above; settings: P. falciparum in erythrocytes, SYBR Green DNA, 72 h; series mostly up to 28.7 µM
Method in brief: as §1

CP250 = assay: as above; settings: P. falciparum in erythrocytes, SYBR Green DNA, 72 h; series mostly up to 12.8 µM
Method in brief: as §1

Sequence of Luciferin 4-monooxygenase (Photinus pyralis) (P08659 whole entry, looked up): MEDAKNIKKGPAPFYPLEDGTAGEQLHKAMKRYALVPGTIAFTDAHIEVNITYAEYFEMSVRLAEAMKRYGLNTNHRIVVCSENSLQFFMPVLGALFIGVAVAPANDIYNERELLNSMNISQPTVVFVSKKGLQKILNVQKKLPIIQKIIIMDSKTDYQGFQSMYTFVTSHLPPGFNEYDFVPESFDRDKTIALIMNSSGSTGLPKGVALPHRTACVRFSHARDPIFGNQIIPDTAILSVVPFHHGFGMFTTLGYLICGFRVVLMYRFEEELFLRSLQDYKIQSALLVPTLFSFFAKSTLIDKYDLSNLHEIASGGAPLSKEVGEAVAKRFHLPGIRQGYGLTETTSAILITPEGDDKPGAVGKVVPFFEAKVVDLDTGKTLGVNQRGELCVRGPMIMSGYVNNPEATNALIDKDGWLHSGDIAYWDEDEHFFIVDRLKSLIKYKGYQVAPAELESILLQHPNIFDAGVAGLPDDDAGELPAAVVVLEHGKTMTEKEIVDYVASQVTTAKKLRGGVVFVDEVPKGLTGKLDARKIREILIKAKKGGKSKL
Sequence of Ubiquitin carboxyl-terminal hydrolase 1 (Homo sapiens) (O94782 whole entry, looked up): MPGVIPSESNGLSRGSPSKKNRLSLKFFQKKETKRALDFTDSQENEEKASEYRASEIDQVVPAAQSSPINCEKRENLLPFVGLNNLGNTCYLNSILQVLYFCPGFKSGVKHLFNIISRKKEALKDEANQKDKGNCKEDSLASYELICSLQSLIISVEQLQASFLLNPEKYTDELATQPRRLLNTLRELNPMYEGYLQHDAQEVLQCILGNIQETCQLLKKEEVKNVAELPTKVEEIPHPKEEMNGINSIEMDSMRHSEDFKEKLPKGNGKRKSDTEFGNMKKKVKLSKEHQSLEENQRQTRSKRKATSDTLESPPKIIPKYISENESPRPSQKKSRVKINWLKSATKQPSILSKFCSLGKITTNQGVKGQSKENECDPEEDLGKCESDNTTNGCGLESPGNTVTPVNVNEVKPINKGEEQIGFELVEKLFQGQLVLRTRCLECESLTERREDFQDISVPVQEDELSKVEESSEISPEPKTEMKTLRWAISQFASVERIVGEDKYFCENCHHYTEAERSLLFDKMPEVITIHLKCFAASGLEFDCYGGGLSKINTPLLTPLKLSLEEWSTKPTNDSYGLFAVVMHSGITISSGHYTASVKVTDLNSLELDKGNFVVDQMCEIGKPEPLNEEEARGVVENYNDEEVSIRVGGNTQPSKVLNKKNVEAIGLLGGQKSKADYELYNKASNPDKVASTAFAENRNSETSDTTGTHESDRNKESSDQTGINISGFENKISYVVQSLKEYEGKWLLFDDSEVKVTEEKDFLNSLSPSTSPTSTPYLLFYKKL
Sequence of ATP-dependent 6-phosphofructokinase (Trypanosoma brucei brucei) (O15648 whole entry, looked up): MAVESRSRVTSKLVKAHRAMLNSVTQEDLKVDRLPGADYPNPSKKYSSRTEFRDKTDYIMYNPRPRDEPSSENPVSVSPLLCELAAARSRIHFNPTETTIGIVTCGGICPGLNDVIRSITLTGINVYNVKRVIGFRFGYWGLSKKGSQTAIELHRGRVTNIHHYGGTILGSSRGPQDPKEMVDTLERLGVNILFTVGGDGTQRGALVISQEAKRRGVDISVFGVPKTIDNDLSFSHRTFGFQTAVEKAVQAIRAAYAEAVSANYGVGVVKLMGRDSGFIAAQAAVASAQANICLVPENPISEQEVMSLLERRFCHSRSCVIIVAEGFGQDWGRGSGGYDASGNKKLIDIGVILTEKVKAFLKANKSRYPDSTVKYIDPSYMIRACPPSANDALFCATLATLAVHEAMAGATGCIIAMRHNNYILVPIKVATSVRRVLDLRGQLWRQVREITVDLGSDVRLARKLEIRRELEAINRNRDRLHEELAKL
Sequence of Phospholipid hydroperoxide glutathione peroxidase GPX4 (Homo sapiens) (P36969 whole entry, looked up): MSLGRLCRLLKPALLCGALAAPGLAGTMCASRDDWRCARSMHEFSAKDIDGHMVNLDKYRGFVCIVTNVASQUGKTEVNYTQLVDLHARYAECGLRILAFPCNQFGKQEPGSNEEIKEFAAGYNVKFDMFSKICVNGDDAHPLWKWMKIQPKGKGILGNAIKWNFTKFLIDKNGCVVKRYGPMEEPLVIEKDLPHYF
Sequence of Glutathione peroxidase 1 (Homo sapiens) (P07203 whole entry, looked up): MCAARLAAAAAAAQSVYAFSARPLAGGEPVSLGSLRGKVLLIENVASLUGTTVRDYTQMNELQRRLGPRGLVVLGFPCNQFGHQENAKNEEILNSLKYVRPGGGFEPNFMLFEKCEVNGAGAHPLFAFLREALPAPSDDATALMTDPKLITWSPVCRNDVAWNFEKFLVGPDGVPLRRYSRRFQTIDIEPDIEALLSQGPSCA

CO[C@@H](COC(N)=O)C1=C(N2CC2)C(=O)C(C)=C(N2CC2)C1=O
inactive: Potency [1] | Potency [2] | Potency [3] | Potency [7] | Potency [8] | Potency [9] | Potency [10] | Potency [12] | Potency [13]
-18.1%: activity change, negative = inhibition [11]
active: Potency [4] 32200 nM | Potency [5] 36100 nM | Potency [6] 354 nM | Potency ([14]; parasite line A) 891 nM | Potency ([14]; parasite line B) 1410 nM | Potency (3D7) 1260 nM | Potency (7G8) 1260 nM | Potency (AA1029) 1410 nM | Potency (AS120) 891 nM | Potency (ATS189) 2820 nM | Potency (ATS95) 1410 nM | Potency (C2A) 794 nM | Potency (CP185) 794 nM | Potency (CP191) 708 nM | Potency (CP192) 1690 nM | Potency (CP194) 1690 nM | Potency (CP201) 3380 nM | Potency (CP203) 1510 nM | Potency (CP211) 675 nM | Potency (CP215) 1900 nM | Potency (CP217) 3160 nM | Potency (CP237) 1260 nM | Potency (CP238) 1410 nM | Potency (CP247) 708 nM | Potency (CP250) 1410 nM

Source: PubChem BioAssay (NCATS)
